This is an account of results in article PMC12864922, “TDP-43 directly inhibits mRNA accumulation in neurites through modulation of mRNA stability”.

To fix the notation:
B1: ENSMUSG00000042529.155|Kcnj12|40:44 (ssRNA)
RNA: GGGAGUUCUACAGUCCGACGAUCGCUUCGAUAUCCGCAUGCUAAGAGUGGGUGCUUCUUAGAAAAGGACACUCAGGAAAUUACAUACGGGUCUGGGUCCCACAUCCCCAGGAAGUGGGUCAGCCCCACGUCCCCCGCUGGACUCACAGCUUGAGUUGUGCCUUAGAGACUCUGGUUGUCUGGCUUCCGUCAUUUCUGGUUUUCUCAGACUUGUUUAAUCUUUCCCUACUGCCCUAAGUCCACUCAUGAAGCUCCCCAGGCCCUUCUGAGAUUGCAGAGGCUGCUUGCUCAUAGCCAUGACCCUCUCUUGCGGUCGCACUAGUGUGGAAUUCUCGGGUGUCAAGG
B2: ENSMUSG00000031028.502|Tub (ssRNA)
RNA: GGGAGUUCUACAGUCCGACGAUCGCUUCGAUAUCCGCAUGCUACAAGUAAGGUGUGUGCCUCUGGGAAGACAGGAGUCGGAAGCCAAGGUGUGUGGCAACAGUCUGGAAGAGAGCUUUUGGUAAUCAUACCGUCUUCAGUGACAAGGCAACAAUGCUGUAAAGUGGGUUUGUUUGGUUUUGUUUUUUCUUUCUCUUUUAUGGAAAUGGCAGGUCUAUUUGCCUCAAACGUUAUGUAGAAGUAGUUCUAAGUUUAACAAGCAAUAGAGAUGACUGCUUAGCUAGGAUCUGCAGGGAGCUCUGCUCUCUUGCGGUCGCACUAGUGUGGAAUUCUCGGGUGUCAAGG
B3: ENSMUSG00000042529.125|Kcnj12|220:224 (ssRNA)
RNA: GGGAGUUCUACAGUCCGACGAUCGCUUCGAUAUCCGCAUGCUAGUGGGGCCCACUAGGGUGAAUCUGGCUUGCUCUUCUGUUUGAUGUUGUUGUACCUCAGCUGCCUCAGGGCUGGGUUUAGACACCCCUUCCCCCACCCCCACUCCGUACUCCCUGUUGUGCUUCCCUUCCUAUUUAGUCCCAGGUCUCCACCCCUUGCAGCGAGGGGGCAUAGGAAACACCAGAGUGGGUGCUUCUUAGAAAAGGACACUCAGGAAAUUACAUACGGGUCUGGGUCCCACAUCCCCAGGAAGUGGGUCAGCCUCUUGCGGUCGCACUAGUGUGGAAUUCUCGGGUGUCAAGG
B4: ENSMUSG00000031028.204|Tub|197:201;203:208 (ssRNA)
RNA: GGGAGUUCUACAGUCCGACGAUCGCUUCGAUAUCCGCAUGCUACUCUUCCCAGUUCCAGAGAUGAAACCCCUCCGAGUUAAUGUAUAAGGUUGGAAACCUUUCAGUAGGGAAUCAGGCAGUUCCCUGUUGAAAGUUGUCUGAGUUUUUGCACACCAUUCUGAUCUGAUGUGGCCUGUGCCUGGCUCCUCUAUGAGGACUUCGAGCUGUGCACAGACCUUAGCAGGACCACUGCACACUUACACACACACACACAGGCAGCCCAAGGGUUCUGGGGCUGGGCUUGGACACGCCCUCCAUUGGGACUCUUGCGGUCGCACUAGUGUGGAAUUCUCGGGUGUCAAGG
B5: ENSMUSG00000032194.8|Kank2 (ssRNA)
RNA: GGGAGUUCUACAGUCCGACGAUCGCUUCGAUAUCCGCAUGCUAGCCGAGGAGUGAAUACAGGGAGGAGCCAGUGAGUCCCCCAGGACCCACCAGCCACAAGCCACGCAUCAAACCGUCCCUCCUCCAUCCCUCUGUCCCAUUCUGCCUCGGCAUUCCUCAGCCCCUGAACUUCCCUGAGGGAGCCCUGACAUCUACCAGGCUCAAGCUCCUGGAAGCCUUUCCCAGCACCCUGGGUUCAAAGCCAGAAAGCCAAGCUACAUUCUCCUCCCAGUUGGCACCAGUUGACAACGCCUUGGGUGUGGCUCUUGCGGUCGCACUAGUGUGGAAUUCUCGGGUGUCAAGG
B6: ENSMUSG00000031028.492|Tub|69:75;106:112 (ssRNA)
RNA: GGGAGUUCUACAGUCCGACGAUCGCUUCGAUAUCCGCAUGCUAUUUAAAUGAACAUGGGGUGGUGAUGGUGCCUUAACAAUCUUGACACUAAGGUGAAGCAAGCAAGUAAGCACACACCCUCUGGGAAGACAGGAGUCGGAAGCCAAGCACACACGCAACAGUCUGGAAGAGAGCUUUUGGUAAUCAUACCGUCUUCAGUGACAAGGCAACAAUGCUGUAAAGUGGGUUUGUUUGGUUUUGUUUUUUCUUUCUCUUUUAUGGAAAUGGCAGGUCUAUUUGCCUCAAACGUUAUGUAGAAGUAGCUCUUGCGGUCGCACUAGUGUGGAAUUCUCGGGUGUCAAGG
B7: ENSMUSG00000061578.750|Ksr2 (ssRNA)
RNA: GGGAGUUCUACAGUCCGACGAUCGCUUCGAUAUCCGCAUGCUACAAGUUUGAGUCUCCAUAUGGGCCCUUCCUGUCCUCAUGCCCUGCCUGUCUUCAUUCCACCCAUCCACCCUCCUAAGGAUUGGUCUUGUUCCGAGAGUGAUCCUGGUAACGCCAAGCCUCCCUCUGCCCCUGUGUUGGCUUCUGUGACGGACUACCACACACCAAGAGGUUUUUCACAGUGAAGAUGUAUGCUCUCACCAUCCUACAGAUGCAAAGACCAAACACAAAGUGUCUGCAUGACCUUCCCCCUCUGGAAUUUGCUCUUGCGGUCGCACUAGUGUGGAAUUCUCGGGUGUCAAGG
B8: ENSMUSG00000028439.170|Fam219a (ssRNA)
RNA: GGGAGUUCUACAGUCCGACGAUCGCUUCGAUAUCCGCAUGCUAUGUAUGAUAUGGUAUGGUAUGGUAUGGUAUGGUAUGGUAUGGUAUGCACAUGUGUGUGCAUGUGUGUGUGCCUGUGUGUGUGCGUGUGCGUGUGUGUAUGUGUGUGCGUGUGUGUGUGUGUGUGUUGUACCCGAGUGUGUGUUGAGCCUAUCUGUCCAGGGAACCAGAUUGGUGUCCGAGAUGAGGAAAUGGCUGUGGCCUGGGAAAUCAGUGAGAGGCCGCUUGGGAAUGAGAAUGCAGUGGACUGAAAGCACAGCCUGCUCUUGCGGUCGCACUAGUGUGGAAUUCUCGGGUGUCAAGG
B9: ENSMUSG00000028439.172|Fam219a (ssRNA)
RNA: GGGAGUUCUACAGUCCGACGAUCGCUUCGAUAUCCGCAUGCUAUAUGGUAUGGUAUGGUAUGGUAUGGUAUGGUAUGCACAUGUGUGUGCAUGUGUGUGUGCCUGUGUGUGUGCGUGUGCGUGUGUGUAUGUGUGUGCGUGUGUGUGUGUGUGUGUUGUACCCGAGUGUGUGUUGAGCCUAUCUGUCCAGGGAACCAGAUUGGUGUCCGAGAUGAGGAAAUGGCUGUGGCCUGGGAAAUCAGUGAGAGGCCGCUUGGGAAUGAGAAUGCAGUGGACUGAAAGCACAGCCUGGCCAUCUGGAACCUCUUGCGGUCGCACUAGUGUGGAAUUCUCGGGUGUCAAGG
B10: ENSMUSG00000028439.174|Fam219a (ssRNA)
RNA: GGGAGUUCUACAGUCCGACGAUCGCUUCGAUAUCCGCAUGCUAUGGUAUGGUAUGGUAUGGUAUGCACAUGUGUGUGCAUGUGUGUGUGCCUGUGUGUGUGCGUGUGCGUGUGUGUAUGUGUGUGCGUGUGUGUGUGUGUGUGUUGUACCCGAGUGUGUGUUGAGCCUAUCUGUCCAGGGAACCAGAUUGGUGUCCGAGAUGAGGAAAUGGCUGUGGCCUGGGAAAUCAGUGAGAGGCCGCUUGGGAAUGAGAAUGCAGUGGACUGAAAGCACAGCCUGGCCAUCUGGAACCUGGGUUCUGGUCUCUUGCGGUCGCACUAGUGUGGAAUUCUCGGGUGUCAAGG
B11: ENSMUSG00000028439.176|Fam219a (ssRNA)
RNA: GGGAGUUCUACAGUCCGACGAUCGCUUCGAUAUCCGCAUGCUAGUAUGGUAUGCACAUGUGUGUGCAUGUGUGUGUGCCUGUGUGUGUGCGUGUGCGUGUGUGUAUGUGUGUGCGUGUGUGUGUGUGUGUGUUGUACCCGAGUGUGUGUUGAGCCUAUCUGUCCAGGGAACCAGAUUGGUGUCCGAGAUGAGGAAAUGGCUGUGGCCUGGGAAAUCAGUGAGAGGCCGCUUGGGAAUGAGAAUGCAGUGGACUGAAAGCACAGCCUGGCCAUCUGGAACCUGGGUUCUGGUCCCAGCCUCGGCCUCUUGCGGUCGCACUAGUGUGGAAUUCUCGGGUGUCAAGG
B12: ENSMUSG00000028439.174|Fam219a|3:22;27:34;37:46;49:58;60:64;66:82;84:101;111:118 (ssRNA)
RNA: GGGAGUUCUACAGUCCGACGAUCGCUUCGAUAUCCGCAUGCUAUGCAUACCAUACCAUACCAUACCACAACACACACCAACACACACACCCACACACACACCCACACCCACACACAUACACACACCCACACACACACACACACAUGUACCCGACACACACAUGAGCCUAUCUGUCCAGGGAACCAGAUUGGUGUCCGAGAUGAGGAAAUGGCUGUGGCCUGGGAAAUCAGUGAGAGGCCGCUUGGGAAUGAGAAUGCAGUGGACUGAAAGCACAGCCUGGCCAUCUGGAACCUGGGUUCUGGUCUCUUGCGGUCGCACUAGUGUGGAAUUCUCGGGUGUCAAGG
B13: ENSMUSG00000028439.171|Fam219a (ssRNA)
RNA: GGGAGUUCUACAGUCCGACGAUCGCUUCGAUAUCCGCAUGCUAAUAUGGUAUGGUAUGGUAUGGUAUGGUAUGGUAUGGUAUGCACAUGUGUGUGCAUGUGUGUGUGCCUGUGUGUGUGCGUGUGCGUGUGUGUAUGUGUGUGCGUGUGUGUGUGUGUGUGUUGUACCCGAGUGUGUGUUGAGCCUAUCUGUCCAGGGAACCAGAUUGGUGUCCGAGAUGAGGAAAUGGCUGUGGCCUGGGAAAUCAGUGAGAGGCCGCUUGGGAAUGAGAAUGCAGUGGACUGAAAGCACAGCCUGGCCAUCCUCUUGCGGUCGCACUAGUGUGGAAUUCUCGGGUGUCAAGG
B14: ENSMUSG00000028439.175|Fam219a (ssRNA)
RNA: GGGAGUUCUACAGUCCGACGAUCGCUUCGAUAUCCGCAUGCUAGGUAUGGUAUGGUAUGCACAUGUGUGUGCAUGUGUGUGUGCCUGUGUGUGUGCGUGUGCGUGUGUGUAUGUGUGUGCGUGUGUGUGUGUGUGUGUUGUACCCGAGUGUGUGUUGAGCCUAUCUGUCCAGGGAACCAGAUUGGUGUCCGAGAUGAGGAAAUGGCUGUGGCCUGGGAAAUCAGUGAGAGGCCGCUUGGGAAUGAGAAUGCAGUGGACUGAAAGCACAGCCUGGCCAUCUGGAACCUGGGUUCUGGUCCCAGCCUCUUGCGGUCGCACUAGUGUGGAAUUCUCGGGUGUCAAGG
B15: ENSMUSG00000028439.173|Fam219a (ssRNA)
RNA: GGGAGUUCUACAGUCCGACGAUCGCUUCGAUAUCCGCAUGCUAAUGGUAUGGUAUGGUAUGGUAUGGUAUGCACAUGUGUGUGCAUGUGUGUGUGCCUGUGUGUGUGCGUGUGCGUGUGUGUAUGUGUGUGCGUGUGUGUGUGUGUGUGUUGUACCCGAGUGUGUGUUGAGCCUAUCUGUCCAGGGAACCAGAUUGGUGUCCGAGAUGAGGAAAUGGCUGUGGCCUGGGAAAUCAGUGAGAGGCCGCUUGGGAAUGAGAAUGCAGUGGACUGAAAGCACAGCCUGGCCAUCUGGAACCUGGGUCUCUUGCGGUCGCACUAGUGUGGAAUUCUCGGGUGUCAAGG

In all, about 9,900 sequences were measured (“r (bound/input frequency ratio)”: median about 0.7, highest 2% from about 6.5 on). This excerpt belongs to a sample that is enriched for the highest values.

Chain of TDP-43 (Q13148 whole entry): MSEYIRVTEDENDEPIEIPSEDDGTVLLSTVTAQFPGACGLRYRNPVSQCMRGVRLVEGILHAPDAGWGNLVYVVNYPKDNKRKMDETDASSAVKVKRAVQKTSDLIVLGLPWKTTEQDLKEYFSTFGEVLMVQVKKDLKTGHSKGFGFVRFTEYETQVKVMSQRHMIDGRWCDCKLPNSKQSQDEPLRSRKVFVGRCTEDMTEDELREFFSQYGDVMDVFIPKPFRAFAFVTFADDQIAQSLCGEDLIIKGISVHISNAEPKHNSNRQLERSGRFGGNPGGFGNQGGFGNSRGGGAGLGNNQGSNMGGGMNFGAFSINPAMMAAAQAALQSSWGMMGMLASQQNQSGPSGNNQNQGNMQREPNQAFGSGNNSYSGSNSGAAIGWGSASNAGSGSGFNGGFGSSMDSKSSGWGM

The target of this assay is TDP-43 (Homo sapiens, UniProt Q13148 1-414). The assay is described as follows: RNA Bind-n-Seq with designed 260-mer pool; 25 mM Tris-HCl, 150 mM KCl, 3 mM MgCl2, BSA (printed 500 mg/mL), 20 units/mL SUPERase IN; pH not stated; 500 nM RNA pool, 1 h, 4 C; TDP-43 5, 50, 500 nM; high values mean tight binding. The conditions noted are these: protein: recombinant; tags: SBP (GST cleaved off with PreScission; pGEX-GST-SBP). Summed up:
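Duplicate measurements used two independent batches of recombinant SBP-tagged TDP-43, which was captured on streptavidin beads at 5, 50 or 500 nM. The beads were incubated with 500 nM of an in vitro-transcribed 260-nt 3′ UTR oligo pool for 1 h at 4 °C in 25 mM Tris-HCl, 150 mM KCl, 3 mM MgCl2, BSA and SUPERase IN. After washing, biotin elution, reverse transcription, PCR amplification and sequencing, binding was expressed as R: each oligo's normalized read abundance in the bound sample over its abundance in input.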
As to B1, the binding signal was 0.524 R (bound/input frequency ratio).

As to B2, the binding signal was 0.806 R (bound/input frequency ratio).

Consider B3, for which the binding signal was 0.802 R (bound/input frequency ratio).

B4: the binding signal was 1.16 R (bound/input frequency ratio).

Turning to B5, the binding signal was 1.4 R (bound/input frequency ratio).

B6: the binding signal is 0.828 R (bound/input frequency ratio).

As for B7, the binding signal is 0.725 R (bound/input frequency ratio).

Regarding B8, the binding signal is 6.06 R (bound/input frequency ratio).

As for B9, the binding signal was 6.41 R (bound/input frequency ratio).

On to B10, for which the binding signal is 7.57 R (bound/input frequency ratio).

On to B11, for which the binding signal was 5.69 R (bound/input frequency ratio).

Turning to B12, the binding signal was 1.59 R (bound/input frequency ratio).

For B13, the binding signal was 8.2 R (bound/input frequency ratio).

For the molecule B14, the binding signal is 7.42 R (bound/input frequency ratio).

As for B15, the binding signal was 6.03 R (bound/input frequency ratio).
